PubChem BioAssay (NCATS)
Results filed as inconclusive are left out. A call without a number means that no potency is given here. The source made the active and inactive calls. Unless noted, calls follow the shape of the dose curve; as a rule, active = well fitted curve in the direction sought with a large enough effect; inconclusive = small, poorly fitted or top-dose-only effect, or another doubt; inactive = no such curve, though single readings can be large; an effect the other way counts as inactive or inconclusive.

Tests used:
[1] = target: Metallo-beta-lactamase type 2 (Klebsiella pneumoniae) (UniProt C7C422); assay: qHTS to identify inhibitors of the New Delhi Metallo-beta-lactamase (NDM): assay validation screen against the NCATS LOPAC Collection (AID 1794843);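 also: nitrocefin turnover by NDM-1 measured as 485 nm absorbance at plateau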
Sequence of Metallo-beta-lactamase type 2 (Klebsiella pneumoniae) (C7C422 whole entry, looked up): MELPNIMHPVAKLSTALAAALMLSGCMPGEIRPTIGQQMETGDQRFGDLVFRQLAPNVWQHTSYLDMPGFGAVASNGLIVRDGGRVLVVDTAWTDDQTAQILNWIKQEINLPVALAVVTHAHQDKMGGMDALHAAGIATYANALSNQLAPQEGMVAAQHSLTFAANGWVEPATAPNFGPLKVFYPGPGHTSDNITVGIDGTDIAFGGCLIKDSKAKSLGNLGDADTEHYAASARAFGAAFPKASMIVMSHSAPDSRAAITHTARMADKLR
In short: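 Nitrocefin hydrolysis (50 uM substrate stock) by NDM-1, 2 nM final, was followed by 485 nm absorbance after compound preincubation; buffer was 50 mM HEPES pH 7.0, 1 uM ZnSO4, 0.01% Tween20.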

[2] = target: Glutathione peroxidase 1 (Homo sapiens) (UniProt P07203); assay: Primary qHTS Assay for Inhibitors of Recombinant Selenoprotein Glutathione Peroxidase 1 (GPX1) (AID 1845191); also: nearly all actives have a fitted effect of over 65% in size
Sequence of Glutathione peroxidase 1 (Homo sapiens) (P07203 whole entry, looked up): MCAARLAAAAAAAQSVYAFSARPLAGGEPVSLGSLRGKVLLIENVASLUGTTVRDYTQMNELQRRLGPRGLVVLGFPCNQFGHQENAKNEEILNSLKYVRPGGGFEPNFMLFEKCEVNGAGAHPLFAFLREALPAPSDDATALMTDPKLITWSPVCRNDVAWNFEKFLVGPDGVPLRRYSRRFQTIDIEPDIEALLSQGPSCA
In short: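 Recombinant GPX1 (10 nM final) was preincubated with compound for 30 min at room temperature, then reacted with 1 mM GSH, 0.5 mM CHP, 0.5 mM NADPH and 100 nM glutathione reductase; NADPH fluorescence (340/450 nm) was read at 0 and 15 min.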

[3] = target: Phospholipid hydroperoxide glutathione peroxidase GPX4 (Homo sapiens) (UniProt P36969); assay: Primary qHTS Assay for Inhibitors of Recombinant Selenoprotein Glutathione Peroxidase 4 (GPX4) (AID 1845192); also: nearly all actives have a fitted effect of over 65% in size
Sequence of Phospholipid hydroperoxide glutathione peroxidase GPX4 (Homo sapiens) (P36969 whole entry, looked up): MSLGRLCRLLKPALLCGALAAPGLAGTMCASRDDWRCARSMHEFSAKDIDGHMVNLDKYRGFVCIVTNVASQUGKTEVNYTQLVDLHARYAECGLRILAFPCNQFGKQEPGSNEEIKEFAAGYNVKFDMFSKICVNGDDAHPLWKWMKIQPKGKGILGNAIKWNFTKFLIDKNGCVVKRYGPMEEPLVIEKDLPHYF
In short: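 GR-coupled readout: 100 nM GR, 1 mM GSH, 0.5 mM NADPH; NADPH fluorescence (ex 340/em 450 nm) read at t=0 and after 15 min RT. GPX4 200 nM, preincubated 30 min with compound; substrate 0.5 mM CHP.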

[4] = NCATS anti-infectives library activity on HEK293 viability as a counter-qHTS vs the C. elegans viability qHTS (AID 1745854);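 also: HEK293 cells exposed to compounds for 24 hr before the viability read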
In short: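 HEK293 cells (1,500/well) exposed 24 hr at 37C to 1:5 titrations, up to 41.7 uM final; counter-screen to a C. elegans viability qHTS. Viability by CellTiter-Glo luminescence after 10 min at room temperature; digitonin as control.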

[5] = NCATS anti-infectives library activity on the primary C. elegans qHTS viability assay (AID 1745855; calls by dose curve; also: potency is read from the fitted curve at half-maximal effect); conditions: C. elegans worm area imaging, day 7
In short: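 Viability read-out is GFP fluorescence of PE254-GFP-FLuc C. elegans, measured by laser cytometry (488 nm) at day 0, 3 and 7. Ten L1 worms per well were incubated 7 days at 21 °C with compounds and bacterial capsules in S medium.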

[6] = target: Catechol O-methyltransferase (Homo sapiens) (UniProt P21964); assay: Confirmatory Screen for Target Class Profiling of Small Molecule Inhibitors of Methyltransferases (AID 1745852; calls by dose curve; also: potency is read from the fitted curve at half-maximal effect); conditions: MTase-Glo luminescence, SAH detection, recombinant enzyme; measured here: COMT max response; stronger effect = lower value
Sequence of Catechol O-methyltransferase (Homo sapiens) (P21964 whole entry, looked up): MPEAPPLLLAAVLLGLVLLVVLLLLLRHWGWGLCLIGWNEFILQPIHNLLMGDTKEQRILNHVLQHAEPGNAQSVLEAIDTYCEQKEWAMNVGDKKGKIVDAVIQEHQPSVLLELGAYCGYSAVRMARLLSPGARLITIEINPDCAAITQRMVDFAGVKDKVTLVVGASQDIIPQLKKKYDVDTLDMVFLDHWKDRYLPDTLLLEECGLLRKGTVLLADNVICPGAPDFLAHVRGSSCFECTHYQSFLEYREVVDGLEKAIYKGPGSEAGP

[7] = target: Guanidinoacetate N-methyltransferase (Homo sapiens) (UniProt Q14353); assay: as above; conditions: MTase-Glo luminescence, SAH detection, recombinant enzyme; activity change, negative = inhibition: at 57.3 µM (top of the series)
[8] = target: Nicotinamide N-methyltransferase (Homo sapiens) (UniProt P40261); assay: as above; conditions: MTase-Glo luminescence, SAH detection, recombinant enzyme; measured here: NNMT max response; stronger effect = lower value
Sequence of Nicotinamide N-methyltransferase (Homo sapiens) (P40261 whole entry, looked up): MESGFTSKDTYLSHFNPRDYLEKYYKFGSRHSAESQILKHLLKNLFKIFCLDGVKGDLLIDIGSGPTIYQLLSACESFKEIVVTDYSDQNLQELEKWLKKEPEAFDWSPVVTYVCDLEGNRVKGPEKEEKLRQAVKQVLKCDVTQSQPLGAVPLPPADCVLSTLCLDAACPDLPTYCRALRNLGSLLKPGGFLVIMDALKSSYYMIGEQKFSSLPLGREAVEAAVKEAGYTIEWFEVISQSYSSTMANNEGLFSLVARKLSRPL

[9] = target: Phenylethanolamine N-methyltransferase (Homo sapiens) (UniProt P11086); assay: as above; conditions: MTase-Glo luminescence, SAH detection, recombinant enzyme; measured here: PNMT max response; stronger effect = lower value
Sequence of Phenylethanolamine N-methyltransferase (Homo sapiens) (P11086 whole entry, looked up): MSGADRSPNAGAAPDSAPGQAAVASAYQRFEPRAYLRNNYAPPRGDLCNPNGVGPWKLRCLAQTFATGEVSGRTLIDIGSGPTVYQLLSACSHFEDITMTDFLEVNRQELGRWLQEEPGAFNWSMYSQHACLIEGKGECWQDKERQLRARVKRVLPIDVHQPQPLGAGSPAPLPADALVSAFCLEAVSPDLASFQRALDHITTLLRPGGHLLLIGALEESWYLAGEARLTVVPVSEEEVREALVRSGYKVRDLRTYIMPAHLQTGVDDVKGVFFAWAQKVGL

[10] = target: Nuclear receptor subfamily 1 group I member 3 (Homo sapiens) (UniProt Q14994); assay: Primary qHTS for antagonist of constitutive androstane receptor (CAR) against the NCATS DSHEA and TCM libraries (AID 1794836)
Sequence of Nuclear receptor subfamily 1 group I member 3 (Homo sapiens) (Q14994 whole entry, looked up): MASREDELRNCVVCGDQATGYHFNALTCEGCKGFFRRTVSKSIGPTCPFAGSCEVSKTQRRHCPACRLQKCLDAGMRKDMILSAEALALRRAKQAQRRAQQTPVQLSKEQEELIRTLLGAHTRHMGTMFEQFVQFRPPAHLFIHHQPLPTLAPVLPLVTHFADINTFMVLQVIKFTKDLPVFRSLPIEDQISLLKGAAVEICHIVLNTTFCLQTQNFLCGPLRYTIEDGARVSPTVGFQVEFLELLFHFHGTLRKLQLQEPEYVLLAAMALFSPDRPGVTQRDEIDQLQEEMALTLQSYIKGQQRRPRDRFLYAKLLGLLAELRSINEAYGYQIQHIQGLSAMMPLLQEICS
In short: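 HepG2 cells stably carrying hCAR and a CYP2B6 luciferase reporter (2,500 cells/well) attached for 5 h, then received compounds with 48 uM CITCO for 24 h at 37C. ONE-Glo luminescence read antagonism; CellTiter-Fluor (405/540 nm) gave viability.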

[11] = Viability counterscreen for antagonist of constitutive androstane receptor (CAR) against the NCATS DSHEA and TCM libraries (AID 1794837);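 also: compound exposure lasted 24 h before viability reading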
In short: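 Viability was measured by CellTiter-Fluor fluorescence (405/540 nm, 1 hr) in HepG2-CYP2B6-hCAR cells. Cells were co-treated 24 hr with 48 uM CITCO (final), antagonist mode, and test substances.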

[12] = Viability counterscreen for agonist of constitutive androstane receptor (CAR) against the NCATS DSHEA and TCM libraries (AID 1794838)
In short: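 Cell viability, from CellTiter-Fluor fluorescence (405/540 nm), was scored after a 24 h, 37C exposure of HepG2 cells carrying CYP2B6 reporter and hCAR to test substances in presence of 0.75 uM PK11195.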

[13] = target: Nuclear receptor subfamily 1 group I member 3 (Homo sapiens) (UniProt Q14994); assay: Primary qHTS for agonist of constitutive androstane receptor (CAR) against the NCATS DSHEA and TCM libraries (AID 1794839); conditions: CAR agonist reporter cells, qHTS luminescence; also: potency is read from the fitted curve at half-maximal effect
In short: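 Agonist mode in presence of hCAR antagonist PK11195 (0.75 µM final): test substances, 24 h, 37 °C, on HepG2-CYP2B6-hCAR cells. Same-well readouts: fluorescence viability, then ONE-Glo luminescence; CITCO as reference agonist.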

[14] = HepG2 viability counterscreen (readout 2: ATP content) against the NCATS DSHEA and TCM libraries (AID 1794840);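 also: HepG2 cells exposed to substances for about 24 h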
In short: (§1)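 Readout 1: cellular protease activity, GF-AFC substrate (25 uM final, 30 min, fluorescence 380/510 nm). Readout 2: ATP content by CellTiter-Glo luminescence after 30 min at RT. Both follow ~24 h exposure of HepG2 cells (1,000/well) to substances.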

[15] = HepG2 viability counterscreen (readout 1: protease activity) against the NCATS DSHEA and TCM libraries (AID 1794841);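 also: cells exposed to compounds for about 24 h before the protease read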
In short: as §1

[16] = Quantitative High-Throughput drug screen in 47 multiple myeloma cell lines against the NCATS MIPE library collection: EJM_DSMZ cell viability assay (AID 1918926; also: nearly all actives have a fitted effect of over 30% in size)
In short: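 Relative luminescence from CellTiter-Glo served as the viability signal, referenced to DMSO-treated (100%) and cell-free medium (0%) controls. Treatment lasted 48 hours at 37C with 500 cells per well.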

With `NCC(O)c1ccc(O)cc1` (stereo not given) the outcome [1] was “inactive”, the Potency [2] was “inactive” and the Potency [3] was “inactive”.
In the case of `Cc1cccc(C)c1NC1=NCCCS1`, the outcome [1] is reported as “inactive”, the Potency [2] is reported as “inactive” and the Potency [3] is reported as “inactive”.
With `c1ccc2c(c1)OCC(C1=NCCN1)O2` (stereo not given) the outcome [1] was “inactive”, the Potency [2] was “inactive” and the Potency [3] was “inactive”.
For `c1ccc(C2CC2)c(OCC2=NCCN2)c1`, the outcome [1] was “inactive”, the Potency [2] was “inactive” and the Potency [3] was “inactive”.
In the case of `CC(CCc1ccccc1)NC(C)C(O)c1ccc(O)cc1` (stereo not given), the outcome [1] is reported as “inactive”, the Potency [2] is reported as “inactive” and the Potency [3] is reported as “inactive”.
For `Cc1sc2c(c1C)C(c1ccc(Cl)cc1)=N[C@@H](CC(=O)OC(C)(C)C)c1nnc(C)n1-2`, the outcome [4] was “inactive”, the Potency [5] was 4.09 µM (active) and the Potency [2] was “inactive”. The Potency [3] was “inactive”.
In the case of `COc1ccccc1N1CCNCC1`, the outcome [1] is reported as “inactive”, the Potency [2] is reported as “inactive” and the Potency [3] is reported as “inactive”.
For `CC(=O)[C@H]1CC[C@H]2[C@@H]3CC[C@H]4C[C@](C)(O)CC[C@]4(C)[C@H]3CC[C@]12C`, the outcome [1] was “inactive”, the Potency [2] was “inactive” and the Potency [3] was “inactive”.
With `Cn1c(CCCC(=O)O)nc2cc(N(CCCl)CCCl)ccc21` the outcome [1] was “inactive”, the Potency [2] was “inactive” and the Potency [3] was “inactive”.
For `CCC1(C2=NCCN2)Cc2ccccc2O1` (stereo not given), the outcome [1] was “inactive”, the Potency [2] was “inactive” and the Potency [3] was “inactive”.
In the case of `CCCN1CCC[C@@H]2Cc3nc(N)ncc3C[C@H]21`, the outcome [1] is reported as “inactive”, the Potency [2] is reported as “inactive” and the Potency [3] is reported as “inactive”.
For `Cc1ncc(CNC(=O)N(CCCl)N=O)c(N)n1`, the outcome [1] was “inactive”, the Potency [2] was “inactive” and the Potency [3] was “inactive”.
For `CCCN1CCC[C@@H]2Cc3[nH]ncc3C[C@H]21`, the outcome [1] was “inactive”, the Potency [2] was “inactive” and the Potency [3] was “inactive”.
For `NN=C(N)N`, the outcome [1] was “inactive”, the Potency [2] was “inactive” and the Potency [3] was “inactive”.
In the case of `CC(=O)[C@H]1CC[C@H]2[C@@H]3CC[C@H]4C[C@H](O)CC[C@]4(C)[C@H]3C(=O)C[C@]12C`, the outcome [1] is reported as “inactive”, the Potency [2] is reported as “inactive” and the Potency [3] is reported as “inactive”.
For `O=C1NCN(c2ccccc2)C12CCN(CC1COc3ccccc3O1)CC2` (stereo not given), the outcome [1] was “inactive”, the Potency [2] was “inactive” and the Potency [3] was “inactive”.
With `N#CC(C#N)=Cc1ccc(O)c(O)c1` the activity [6] was 34.9%, the activity change, negative = inhibition [7] was 1.06% and the activity [8] was -6.68%. For the same compound, the activity [9] was -1.74%, the Potency [2] was “inactive” and the Potency [3] was “inactive”.
`CN1C[C@H](CNC(=O)OCc2ccccc2)C[C@@H]2c3cccc4c3c(cn4C)C[C@H]21` gave an activity [6] of -5.5%, an activity change, negative = inhibition [7] of 5.68% and an activity [8] of -16.1%. For the same compound, the activity [9] was -5.43%, the outcome [1] was “inactive” and the Potency [2] was “inactive”. For the same compound, the Potency [3] was “inactive”.
For `O=c1[nH]c2ccccc2n1CCCN1CCC(n2c(=O)[nH]c3cc(Cl)ccc32)CC1`, the outcome [1] was “inactive”, the Potency [2] was “inactive” and the Potency [3] was “inactive”.
With `CC[C@@H](CO)NC(=O)[C@@H]1C=C2c3cccc4c3c(cn4C)C[C@H]2N(C)C1` the activity [6] was 1.79%, the activity change, negative = inhibition [7] was -1.19% and the activity [8] was -2.9%. For the same compound, the activity [9] was -4.59%, the outcome [1] was “inactive” and the Potency [2] was “inactive”. For the same compound, the Potency [3] was “inactive”.
For `Cc1ccc(S(=O)(=O)N[C@@H](CCCCN)C(=O)CCl)cc1`, the outcome [1] was “inactive”, the Potency [2] was “inactive” and the Potency [3] was “inactive”.
In the case of `COc1ccc(C(CN(C)C)C2(O)CCCCC2)cc1` (stereo not given), the outcome [1] is reported as “inactive”, the Potency [2] is reported as “inactive” and the Potency [3] is reported as “inactive”.
With `Nc1ccncc1` the activity [6] was 0%, the Potency [7] was 30.6 µM (active) and the activity [8] was -30.8%. The activity [9] was -0.809%, the outcome [1] was “inactive” and the Potency [2] was “inactive”. For the same compound, the Potency [3] was “inactive”.
In the case of `CC[C@@H](CO)NC(=O)[C@@H]1C=C2c3cccc4[nH]cc(c34)C[C@H]2N(C)C1`, the outcome [1] is reported as “inactive”, the Potency [2] is reported as “inactive” and the Potency [3] is reported as “inactive”.
Work on `CC[N+](CC)(CC)CC` yielded an activity [6] of 2.75%, an activity change, negative = inhibition [7] of 3.74% and an activity [8] of -4.15%. For the same compound, the activity [9] was 4.2%.
With `O=c1c(O)c(-c2ccc(O)c(O)c2)oc2cc(O)cc(O)c12` the outcome [10] was “inactive”.
In the case of `NCC(CC(=O)O)c1ccc(Cl)cc1` (stereo not given), the outcome [4] is reported as “inactive”, the outcome [1] is reported as “inactive” and the Potency [2] is reported as “inactive”. For the same compound, the Potency [3] was “inactive”.
Work on `CC(C)=CCOc1c2occc2cc2ccc(=O)oc12` yielded an activity [6] of -8.52%, an activity change, negative = inhibition [7] of -1.68% and an activity [8] of -26.3%. The activity [9] was -3.85%, the outcome [10] was “inactive” and the outcome [11] was “inactive”. The outcome [12] was “inactive”, the Potency [13] was 14.1 µM (active) and the outcome [14] was “inactive”. For the same compound, the outcome [15] was “inactive”, the outcome [1] was “inactive” and the Potency [2] was “inactive”. The Potency [3] was “inactive”.
In the case of `O=C1CC[C@@]2(O)[C@H]3Cc4ccc(O)c5c4[C@@]2(CCN3CC2CC2)[C@H]1O5`, the Potency [2] is reported as “inactive” and the Potency [3] is reported as “inactive”.
With `O=[N+]([O-])c1cc([As](=O)(O)O)ccc1O` the Potency [2] was “inactive” and the Potency [3] was “inactive”.
For `CNCC(O)c1ccc(O)cc1` (stereo not given), the outcome [1] was “inactive”, the Potency [2] was “inactive” and the Potency [3] was “inactive”. For the same compound, the Potency [16] was “inactive”.
In the case of `C[C@]12CCC(=O)C(O)=C1CC[C@@H]1[C@@H]2CC[C@]2(C)C(=O)CC[C@@H]12`, the Potency [2] is reported as “inactive” and the Potency [3] is reported as “inactive”.
With `CC(C)CC(N(C)C)C1(c2ccc(Cl)cc2)CCC1` (stereo not given) the Potency [2] was “inactive” and the Potency [3] was “inactive”.
With `CC(C)=CC1C(C(=O)OCc2cccc(Oc3ccccc3)c2)C1(C)C` (stereo not given) the Potency [2] was “inactive” and the Potency [3] was “inactive”.
For `Oc1ccc(Cl)cc1Cc1ccccc1`, the Potency [2] was “inactive” and the Potency [3] was “inactive”.
In the case of `c1ccc2c(c1)Nc1ccccc1S2`, the Potency [2] is reported as “inactive” and the Potency [3] is reported as “inactive”.
In the case of `CCC(C(N)=O)N1CCCC1=O` (stereo not given), the Potency [2] is reported as “inactive” and the Potency [3] is reported as “inactive”.
